# Screening results deposited in PubChem BioAssay by several laboratories.
# PolyA inh: blocks polyadenylation in yeast reporter cells. S. cerevisiae SKY197-pL101 polyadenylation reporter, beta-gal luminescence; efflux-impaired pdr1/pdr3 knockout yeast; score 100 = 6 SD above DMSO. activity score, % at 12 µM. 300,000 compounds, 0.02% hits. AID 1875;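 active means lowest replicate activity score at least 50, where 100 means six control SD above control mean; inconclusive means lowest score under 50 but half or more replicates reach 50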;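 further: yeast exposed to compound for 9 h at 30 °C; higher score means more reporter readthrough which indicates perturbed polyadenylation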
# EBNA-1 inhibitor: blocks EBNA-1 binding to DNA; EBNA-1 DNA binding, fluorescence polarization; inhibition, % at 14.8 µM; 300,000 compounds, 0.34% hits; in the data active means inhibition above about 28%
# NALP3 yeast inh: blocks the NALP3 inflammasome reconstituted in yeast; Yeast reconstituted NLRP3/ASC/caspase-1, beta-gal luminescence, 24 h; inhibition, % at 10 µM; 330,000 compounds, 0.39% hits; AID 2825;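 active means inhibition of 50% or more; inactive means inhibition below 50%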
# dFosB activator: activators of mouse delta FosB homodimer; 340,000 compounds, 0.99% hits; purified delta FosB, TAMRA-CDK5 oligo fluorescence polarization; percent of positive-control signal above neutral wells; activation, % at 25 µM; P13346;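 active means mean activation above about 17%, with every replicate also reaching it, limit read from the data, passing the limit was not always enough; inconclusive means only one of the two conditions met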
# Target sequence (P13346 whole entry, looked up): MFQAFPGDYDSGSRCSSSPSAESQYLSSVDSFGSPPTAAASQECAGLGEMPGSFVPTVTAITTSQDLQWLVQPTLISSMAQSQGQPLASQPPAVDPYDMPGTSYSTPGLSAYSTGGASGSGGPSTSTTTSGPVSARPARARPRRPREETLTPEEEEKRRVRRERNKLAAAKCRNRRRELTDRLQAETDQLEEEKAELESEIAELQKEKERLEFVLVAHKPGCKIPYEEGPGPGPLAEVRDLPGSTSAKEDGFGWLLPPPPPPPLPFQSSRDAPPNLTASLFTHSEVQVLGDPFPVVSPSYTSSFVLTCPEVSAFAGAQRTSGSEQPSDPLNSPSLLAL
# ZTA counter: ZTA (EBV) inhibition in EBNA-1 counter-screen; P03206; ZTA-DNA binding, fluorescence polarization; inhibition, % at 11 µM; 320,000 compounds, 0.15% hits; AID 2234; in the data active means inhibition above about 33%
# Target sequence (P03206 whole entry, looked up): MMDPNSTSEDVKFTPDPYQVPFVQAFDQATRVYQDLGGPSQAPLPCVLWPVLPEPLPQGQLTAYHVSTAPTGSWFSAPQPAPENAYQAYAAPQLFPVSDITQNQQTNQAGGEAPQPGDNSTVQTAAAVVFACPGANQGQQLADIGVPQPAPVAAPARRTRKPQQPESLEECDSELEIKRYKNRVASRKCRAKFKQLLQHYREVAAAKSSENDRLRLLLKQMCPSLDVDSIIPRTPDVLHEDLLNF
# NALP1 inh: NALP1 inhibition; inhibition, % at 10 µM; AID 2071; 280,000 compounds, 0.61% hits; S. cerevisiae NALP1/ASC/caspase-1 growth, X-gal OD620, 72 h; in the data active means inhibition mostly above about 24%, no sharp cut-off; inactive means mostly below about 32%
# EBNA-1 inh conf: EBNA-1 (EBV) inhibition, confirmation | Recombinant EBNA-1 DBD, Cy5-DNA fluorescence polarization | AID 2292 | 830 compounds, 35% hits | shares compounds with EBNA-1 inhibitor | inhibition, % at 14.8 µM;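 active means mean inhibition across replicates above a set limit taken from the earlier primary screen, cut at about 28% in these data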
# ZTA DNA inh trip: blocks Epstein-Barr virus ZTA in triplicate, EBNA-1 counter-screen | shares compounds with EBNA-1 inhibitor | Zta-ZRE DNA binding, Cy5 fluorescence polarization | inhibition, % at 11.1 µM | 830 tested, under 10 active;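 active means mean inhibition over triplicates above a set limit taken from the primary EBNA-1 screen, cut at about 37% in these data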;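 further: purified full length Zta protein with Cy5 labeled ZRE DNA probe; inhibitors lower polarization by freeing the labeled DNA probe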
# A number is an active result; 0 = inactive; ? = inconclusive; - = no result shown. The list is not random: actives were taken first. Their share in the collection is about 2.2%.
SMILES,PolyA inh,EBNA-1 inhibitor,NALP3 yeast inh,dFosB activator,ZTA counter,NALP1 inh,EBNA-1 inh conf,ZTA DNA inh trip
O=C(NCCc1ccc(F)cc1)c1ccc2c(=O)n3c(nc2c1)CCC3,0,44.9,0,0,0,-,0,0
CC[N+]1(C)CCC(O)(c2ccc(OC)cc2)C(C(=O)c2ccc(OC)cc2)C1 (centres undefined),-,-,-,0,-,-,-,-
CN(C)c1ccc(/C=C(/NC(=O)c2ccccc2Cl)C(=O)NCCN2CCOCC2)cc1,0,0,0,0,0,0,-,-
Cc1ccn2cc(-c3ccc(NC(=O)c4ccco4)cc3)nc2c1,0,0,0,0,0,46,-,-
Oc1ccc2ccccc2c1N=Nc1ccc(F)cc1,0,0,0,104.2,0,0,-,-
COC(=O)c1scc(C)c1N/N=C(\C)c1cc(F)c(Cl)cc1F,0,0,0,0,0,42.0,-,-
COc1cccc(-c2c(C(=O)N/N=C(\C)c3ccc(Cl)s3)nnn2-c2nonc2N)c1,0,35,0,0,0,0,0,0
C#CCOCCOCCOCCNc1nc(N2CCN(C(=O)CCCCCCCCCCNC(=O)[C@H]([C@@H](C)CC)n3cc(CCCCCN)nn3)CC2)nc(N2CCN(C(=O)CCCCCCCCCCNC(=O)[C@@H]([C@H](C)O)n3cc(C)nn3)CC2)n1,-,0,0,0,0,-,-,-
CCOc1ccccc1-c1cc(C(=O)N/N=C/c2ccc(O)c(OC)c2)c2ccccc2n1,0,0,0,24.8,0,0,-,-
CCOC(=O)c1cc2c(OC)ccc(OC)c2n1CC(=O)c1ccccc1,0,0,0,0,0,0,-,-
CN(C)CCOCCOc1ccccc1-c1ccccc1,0,0,0,0,0,0,-,-
CCN(CC(=O)Nc1ccccc1OC)C(=O)c1ccc(NS(=O)(=O)c2ccc(C(C)=O)cc2)cc1,0,0,0,0,0,44,-,-
Nc1c(C(=O)Nc2ccccc2)sc2nc(-c3ccco3)ccc12,0,54.4,0,0,0,0,59.5,0
COc1ccc(C(NC(=O)/C=C\c2ccco2)c2ccc(OC)c(OC)c2)cc1 (centres undefined),0,39.3,0,0,0,0,0,0
CCC(C)[C@H](NC(=O)c1cc2cc(Cl)ccc2n1C)C(=O)N1CCC(C(=O)O)CC1 (some centres undefined),0,0,0,0,0,0,-,-
O=C(NCc1ccc2c(c1)OCO2)c1ccc(S(=O)(=O)N2CCCCC2)cc1,0,0,0,0,0,0,-,-
COC(=O)CC1C(=O)NCCN1C(=O)CSc1nc2ccccc2c(=O)n1CC(C)C (centres undefined),0,0,0,0,0,33.9,-,-
CSCc1cc(N2CCOCC2)nc(SCc2ccc(Cl)c(Cl)c2)n1,0,0,0,0,0,0,-,-
COc1ccc(N2CC(O)=C(c3nc4ccccc4s3)C2=N)cc1,0,52.8,0,0,0,0,76.6,0
CCOc1ccc(/C=N/NC(=O)c2nnn(-c3nonc3N)c2-c2ccc(OCC)cc2)cc1,0,35,0,0,0,0,0,0
Cc1ccc(C(=O)NCC(C)NC(=O)c2ccc(C)c([N+](=O)[O-])c2)cc1[N+](=O)[O-] (centres undefined),0,0,0,0,0,-,-,-
CCN(CC)c1ccc(/C=N/NC(=O)Cc2nnc(NC(=O)Nc3ccccc3)s2)cc1,0,0,0,25.4,0,0,-,-
COc1ccc(CNC(=O)CN2C(=O)C3CCCN3c3ncc(Cl)cc32)cc1 (centres undefined),0,29,0,0,0,0,0,0
CC(NC(=O)c1ccco1)C(=O)N1CCN(c2cccc(C(F)(F)F)c2)CC1 (centres undefined),-,-,0,0,0,-,-,-
Cc1ccc(-c2csc(N3CCN(c4ccc5nc(-c6ccncc6)n(CCN6CCCCC6)c5c4)CC3)n2)cc1,0,0,0,0,0,0,-,-
SMILES,PolyA inh,EBNA-1 inhibitor,NALP3 yeast inh,dFosB activator,ZTA counter,NALP1 inh,EBNA-1 inh conf,ZTA DNA inh trip
CN1CCN(C(=O)C2CCC(=O)N(Cc3cccc(C(F)(F)F)c3)C2)CC1 (centres undefined),0,0,0,0,0,31.9,-,-
COc1ccc(-n2ncc3c(=O)n(CC(=O)N4c5ccccc5CC4C)cnc32)cc1 (centres undefined),0,31.1,0,0,0,0,0,0
O=C(Nc1cccc(-c2nnc(-c3ccccc3)o2)c1)C1CCCCC1,0,75.5,0,0,0,0,106.9,0
CCN(CC)c1nc2c(c(=O)[nH]c(=O)n2C)n1CCCc1ccccc1,0,0,0,0,0,0,-,-
CCN1CCN(c2nc(-c3ccccn3)nc3ccccc23)CC1,0,0,0,0,0,0,-,-
Cc1ccc(/C(O)=C2\C(=O)C(=O)N(C)C2c2ccc(F)cc2)cc1 (centres undefined),0,-,0,0,-,0,-,-
Cc1cc(C(=O)N/N=C/c2ccc(-c3cccc(Br)c3)o2)n[nH]1,0,35,0,-,0,0,0,0
COc1ccc(Cc2nnc(NC(=O)Nc3ccccc3F)s2)cc1OC,0,37,0,0,0,0,71,0
C#CCOCCOCCOCCNc1nc(N2CCOCC2)nc(N2CCN(C(=O)CCCCCCCCCCNC(=O)[C@@H](CCSC)n3cc(CCO)nn3)CC2)n1,-,0,0,0,0,-,-,-
COc1ccc(NS(=O)(=O)c2ccc(O)c(NC(=O)c3ccc(S(=O)(=O)N4CCCCCC4)cc3)c2)cc1,0,28.3,0,0,0,0,0,0
Cc1oc(-c2ccccc2)nc1C(=O)Nc1nccs1,0,51.8,0,0,0,0,0,0
CC(C)(C)C(=O)COC(=O)c1ccc(O)cc1,0,0,0,0,0,0,-,-
O=C(NCc1ccccn1)C1CCCN(S(=O)(=O)c2cccc3nsnc23)C1 (centres undefined),0,0,0,0,0,31.8,-,-
COC(=O)c1ccccc1S(=O)(=O)NNC(=O)Nc1ccccc1,0,0,0,0,0,0,-,-
CC(OC(=O)CCc1nc2ccccc2c(=O)[nH]1)C(=O)Nc1cccc(C(F)(F)F)c1 (centres undefined),-,-,0,0,-,-,-,-
O=S(=O)(Nc1c(S(=O)(=O)c2ccccc2)c2nc3ccccc3nc2n1C1CCCCC1)c1ccccc1,0,0,-,0,0,0,-,-
CCCCCn1c(=O)[nH]c2cc(C(=O)NCc3ccc4c(c3)OCO4)ccc2c1=O,0,31,0,?,0,0,0,0
O=C(NCCc1c[nH]c2ccccc12)C(=O)Nc1ccccc1,0,35,0,0,0,0,0,0
CCc1nnc(NS(=O)(=O)c2ccc(NC(=S)NC(=O)/C=C/c3ccc(OC)cc3)cc2)s1,0,0,0,0,0,0,-,-
O=S(=O)(Nc1nc2ccccc2nc1Nc1cccc(S(=O)(=O)N2CCCCC2)c1)c1ccccc1,0,37,0,0,0,0,0,0
COc1ccccc1C(=O)Nn1c(C)nc2ccccc2c1=O,0,0,0,0,0,0,-,-
Cc1ccc(OCCCCN2CCCCC2)c(C)c1,0,0,0,0,0,0,-,-
NC(=O)c1c(/N=C/c2cccs2)sc2c1CCCC2,0,0,0,-,0,0,-,-
C[C@H]1COC(=O)[C@@H](NC(=O)OCC2c3ccccc3-c3ccccc32)C/C=C\C[C@H](CC(=O)NCCO)C(=O)N1,-,-,0,0,-,-,-,-
